Measured values: PubChem BioAssay AID504332 (National Center for Advancing Translational Sciences (NCATS), 2011)
About 31,000 (8.9%) of roughly 350,000 compounds were called active. Roughly 15% stayed inconclusive and do not appear here. The call rests on the fitted dose curve; in most records, active means well fitted inhibition curve with a large enough effect; inconclusive means small, poorly fitted or top-dose-only effect; inactive means no such curve, though single readings can be large or run the other way. The list comes from a sample in which actives are over-represented; it also holds similar structures and randomly drawn compounds.

Biological target: Histone-lysine N-methyltransferase EHMT2 (Homo sapiens) (UniProt Q96KQ7)
Sequence (Q96KQ7 913-1193 limits assumed): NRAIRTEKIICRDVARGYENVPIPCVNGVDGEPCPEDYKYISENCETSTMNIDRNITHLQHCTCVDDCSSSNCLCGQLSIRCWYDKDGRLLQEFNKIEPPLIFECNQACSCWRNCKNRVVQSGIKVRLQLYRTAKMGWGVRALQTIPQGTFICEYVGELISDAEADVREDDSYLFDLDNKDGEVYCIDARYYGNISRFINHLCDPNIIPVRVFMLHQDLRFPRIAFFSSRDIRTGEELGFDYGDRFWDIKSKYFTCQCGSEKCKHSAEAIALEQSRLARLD
Assay: qHTS Assay for Inhibitors of Histone Lysine Methyltransferase G9a; further: nearly all actives have a fitted effect of over 75% in size
Conditions: G9a H3K9 monomethylation, AlphaScreen, 2 h; series mostly up to 59 µM; activity, negative = inhibition: at the top concentration
Outline: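 G9a (20 nM) preincubated 15 min RT with compounds, then 500 nM biotinylated H3K9 peptide and 20 uM SAM added; 2 h RT reaction. Monomethyl-H3K9 product detected by AlphaScreen with anti-H3K9me1 antibody, streptavidin donor and anti-rabbit IgG acceptor beads.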
On the % scale 0 is the no-effect control and ±100 the full control effect; potency means the concentration at half of the fitted maximal effect.

Structure (SMILES)	activity, negative = inhibition	Potency
Cc1cccc(-n2c(N)c(C(=O)N3CCN(C)CC3)sc2=S)c1	–	8.91 µM (active)
COc1cccc(-n2c(=S)sc3c(=O)n(-c4ccccc4OC)c(SCC4OCCO4)nc32)c1	13.6% (inactive)	–
c1ccc(CC2CCN(c3nc4ccccc4n4cnnc34)CC2)cc1	26.6% [at 12.7 µM] (inactive)	–
COc1ccc(OC)c(/C=C/C(=O)c2ccc3c(c2)OCO3)c1	13.7% [at 12.7 µM] (inactive)	–
COCc1nnc(NC(=O)CS(=O)(=O)Cc2ccccc2)s1	-27% [at 12.7 µM] (inactive)	–
CC(NC(=O)C(=O)Nc1nccs1)c1ccccc1 (stereo unspecified)	–	50.1 µM (active)
COc1cccc2sc(NNC(=O)c3nc4ccccc4s3)nc12	–	12.6 µM (active)
CCOC(=O)c1c(S(=O)(=O)N2CCC(C(=O)NCc3ccccc3OC)CC2)c(C)n(C)c1C	-3.21% (inactive)	–
COc1ccccc1C(=O)NCCC(=O)NC1=NCCS1	43% [at 12.7 µM] (inactive)	–
CCN(CC)S(=O)(=O)c1ccc(NC(=O)c2cnc(C)cn2)cc1	0.345% [at 0.501 µM] (inactive)	–
CCC1(C)NC(=O)N(CC(=O)N2CCN(c3cccc(Cl)c3)CC2)C1=O (stereo unspecified)	17.9% [at 2.33 µM] (inactive)	–
Cc1ccccc1Nc1nn2c(=O)c3ccc(C(=O)NCCc4ccc(Cl)cc4)cc3nc2s1	-4.26% (inactive)	–
COc1ccc(N=Nc2ccc(O)c(P(=O)(c3ccccc3)c3ccccc3)c2)cc1	4.01% [at 102 µM] (inactive)	–
Cc1cccc2nc(-c3ccc(Cl)s3)c(Nc3ccc4c(c3)OCCO4)n12	–	10 µM (active)
COc1cc(OC)cc(C(=O)NCC(=O)N2CCCCCCC2)c1	12.1% [at 12.7 µM] (inactive)	–
CC(=O)Nc1cccc(C(=O)OCC(=O)c2ccc3c(c2)OCO3)c1	-29% [at 102 µM] (inactive)	–
CCN(CC)C(=O)C(=O)c1cn(CC(=O)NCc2ccc3c(c2)OCO3)c2ccccc12	27.8% [at 12.7 µM] (inactive)	–
Cc1c(Cl)cccc1NC(=O)C1CCCN(C(=O)c2cnn(-c3ccccc3)c2-n2cccc2)C1 (stereo unspecified)	-2.57% (inactive)	–
Cc1ccc(-n2c(=O)c3cccnc3n2CC(=O)Nc2ccccc2C(F)(F)F)cc1C	15.4% (inactive)	–

Structure (SMILES)	activity, negative = inhibition	Potency
Cc1ccc(C(=O)CN2C(=O)NC3(CCOc4ccccc43)C2=O)s1 (stereo unspecified)	-5.02% [at 2.33 µM] (inactive)	–
O=C1NC(c2cccc(Cl)c2)Nc2ccccc21 (stereo unspecified)	-1.01% [at 102 µM] (inactive)	–
O=C(NN1C(=O)C2C3C=CC(C4CC34)C2C1=O)c1ccc(Cl)cc1 (stereo unspecified)	7.55% [at 102 µM] (inactive)	–
O=C1CC(c2ccccc2)C(=O)N1c1cccc(O)c1 (stereo unspecified)	-7.63% (inactive)	–
CCc1ccc(Oc2coc3cc(O)ccc3c2=O)cc1	13.5% [at 102 µM] (inactive)	–
Cc1cc(O)c(C(=O)/C=C/c2c(F)c(F)c(F)c(F)c2F)c(=O)o1	-25.4% [at 2.33 µM] (inactive)	–
COc1ccc(NC(=O)Cn2cc(C(=O)c3ccncc3)c(=O)c3cc(C)ccc32)cc1Cl	3.8% [at 12.7 µM] (inactive)	–
CC(C)c1ccc(NC(=O)CN(C)S(=O)(=O)c2ccc3c(c2)c(=O)n(C)c(=O)n3C)cc1	-40.7% (inactive)	–
CCc1ccc(NC(=O)NC(C)c2ccc3c(c2)OCO3)cc1 (stereo unspecified)	11.5% [at 102 µM] (inactive)	–
CCC(=O)c1ccc(OCC(=O)Nc2ccc(N3CCCCC3)cc2)cc1	13.1% [at 12.7 µM] (inactive)	–
CCOc1ccc(-n2c(SCC(=O)Nc3ccc(OC)cc3)nc3sc4c(c3c2=O)CCN(C)C4)cc1	–	39.8 µM (active)
CCc1nc2cccnc2n1-c1ccc(CC(=O)Nc2c(C)cccc2C)cc1	-10.5% (inactive)	–
Cc1ccc(-n2nc(CO)c(C(=O)NCCc3ccccc3)n2)cc1	7.14% (inactive)	–
Cn1c(=O)n(C)c2cc(S(=O)(=O)Nc3ccc(F)cc3)ccc21	72.7% [at 102 µM] (inactive)	–
O=C(O)c1ccc(/C=N/Nc2nc(N3CCCCC3)nc(N3CCCCC3)n2)cc1	7.89% [at 102 µM] (inactive)	–
CCOC(=O)C1=C(COC(=O)[C@H](C)NS(=O)(=O)c2ccccc2F)NC(=O)NC1C (stereo partly specified)	20.6% [at 2.33 µM] (inactive)	–
CCS(=O)(=O)c1nc(S(=O)(=O)c2ccc(C)cc2)c(NCc2ccc(Cl)cc2)s1	-3.64% (inactive)	–
CCOC(=O)N1CCN(Cc2nc(Cc3cccc(C(F)(F)F)c3)no2)CC1	0.109% [at 102 µM] (inactive)	–
O=c1c2ccccc2nnn1CSc1nc2sc3c(c2c(=O)n1CC1CCCO1)CCC3 (stereo unspecified)	8.89% (inactive)	–

Structure (SMILES)	activity, negative = inhibition	Potency
CCC(=O)c1ccc(OCC(O)CN2C(=O)NC(C)(C)C2=O)cc1 (stereo unspecified)	-1.44% [at 102 µM] (inactive)	–
COc1ccccc1CN1CCN(C(c2ccccc2)c2ccccc2)CC1	–	10 µM (active)
Cc1ccc(-c2cnc(C3CC3)o2)cc1S(=O)(=O)Nc1cccc(C)c1C	-9.84% [at 12.7 µM] (inactive)	–
CCN(c1ccc(NC(=O)COC(=O)CCc2nc3ccccc3n2-c2ccccc2)cc1)C(C)C	–	15.8 µM (active)
CCOc1ccc(CN2CCCN(C)CC2)cc1	–	10 µM (active)
C#CCOCCOCCOCCNc1nc(N2CCN(C(=O)[C@H](C(C)C)n3cc(CCO)nn3)CC2)nc(N2CCN(C(=O)[C@H]([C@@H](C)CC)n3cc(CCCN=C(N)N)nn3)CC2)n1	–	39.8 µM (active)
COc1cccc(CNC(=O)COC(=O)CN2C(=O)NC3(CCCCC3C)C2=O)c1 (stereo unspecified)	7.7% [at 12.7 µM] (inactive)	–
COc1cc(NC(=O)CCn2nc(C)cc2C)cc(OC)c1OC	7.03% (inactive)	–
Cc1ccc2nc(NC(=O)C3CCN(S(=O)(=O)c4ccc5c(c4)oc(=O)n5C)CC3)sc2c1	-16.1% [at 102 µM] (inactive)	–
O=S(=O)(c1ccc(Br)cc1)c1nnn2c1nc(N1CCOCC1)c1sccc12	-3.15% (inactive)	–
COc1ccc(-n2nc(C(=O)NCC(=O)N3CCCCCC3)c3ccccc3c2=O)cc1Cl	-1.41% [at 102 µM] (inactive)	–
COc1ccc([C@H]2CC(=O)C=C(/C=C/c3ccc(Cl)cc3)C2)cc1	9.28% [at 2.33 µM] (inactive)	–
CC(C)(C)OC(=O)N[C@H](C(=O)OC(C)(C)C)c1ccc(Br)cc1	2.34% [at 0.501 µM] (inactive)	–
CNC(=S)N/N=C/c1cn(Cc2ccc(C)cc2)c2ccccc12	–	44.7 µM (active)
O=c1cc(CN2CCN(S(=O)(=O)/C=C/c3ccccc3)CC2)c2ccc(O)cc2o1	9.01% (inactive)	–
COc1ccc(CCN2C(=O)N(c3cccc(OC)c3)C(=O)C2CC(=O)Nc2ccccc2)cc1 (stereo unspecified)	-26.4% (inactive)	–
CCOC(=O)c1cccc(NC(=O)C(Cc2ccccc2)NS(=O)(=O)c2cccc3nsnc23)c1 (stereo unspecified)	-35.5% (inactive)	–
COc1ccc(OCC(=O)Nc2cccc(C(=O)OCc3cc(=O)n4nc(C)sc4n3)c2)cc1	24.7% (inactive)	–
